Reference: PubChem BioAssay (NCATS)
Results filed as inconclusive are left out. Calls of active or inactive are those of the source. Unless noted, the call rests on the fitted dose curve; in most records, active means well fitted curve in the direction sought with a large enough effect; inconclusive means small, poorly fitted or top-dose-only effect, or another doubt; inactive means no such curve, though single readings can be large; an effect the other way counts as inactive or inconclusive.

Experiments:
[1] = biological target: Cytochrome P450 2C9 (Homo sapiens) (UniProt P11712); assay: qHTS Assay for Inhibitors and Substrates of Cytochrome P450 2C9 (AID 883); further: on the % scale 0 is the no-effect control and ±100 the full control effect; nearly all actives have a fitted effect of over 60% in size
Cytochrome P450 2C9 (Homo sapiens), sequence (P11712 whole entry, looked up): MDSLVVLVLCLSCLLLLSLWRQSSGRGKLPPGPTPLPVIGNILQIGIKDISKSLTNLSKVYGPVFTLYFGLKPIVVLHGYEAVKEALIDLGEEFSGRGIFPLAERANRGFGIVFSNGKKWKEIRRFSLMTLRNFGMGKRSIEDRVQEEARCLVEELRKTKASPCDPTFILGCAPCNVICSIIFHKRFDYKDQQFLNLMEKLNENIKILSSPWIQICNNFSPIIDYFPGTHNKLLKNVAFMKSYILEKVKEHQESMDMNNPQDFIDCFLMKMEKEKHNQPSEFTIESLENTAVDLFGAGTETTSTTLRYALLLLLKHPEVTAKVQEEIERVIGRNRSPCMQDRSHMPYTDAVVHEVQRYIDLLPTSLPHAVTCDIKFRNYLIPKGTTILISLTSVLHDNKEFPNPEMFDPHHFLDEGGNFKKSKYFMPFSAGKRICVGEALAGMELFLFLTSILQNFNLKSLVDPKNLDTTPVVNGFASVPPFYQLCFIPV
How it was run: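 10nM CYP2C9 + 100uM Luciferin-H (=KM), 25mM KPO4; cpd 10 min 37C; NADPH regen, 60 min 37C; stop/detect with P450 Glo-Buffer 20 min; luminescence. Norm. to 57uM sulphaphenazole as full inhibition.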

[2] = biological target: Cytochrome P450 3A4 (Homo sapiens) (UniProt P08684); assay: qHTS Assay for Inhibitors and Substrates of Cytochrome P450 3A4 (AID 884); further: series mostly up to about 57 µM; on the % scale 0 is the no-effect control and ±100 the full control effect; nearly all actives have a fitted effect of over 50% in size
Cytochrome P450 3A4 (Homo sapiens), sequence (P08684 whole entry, looked up): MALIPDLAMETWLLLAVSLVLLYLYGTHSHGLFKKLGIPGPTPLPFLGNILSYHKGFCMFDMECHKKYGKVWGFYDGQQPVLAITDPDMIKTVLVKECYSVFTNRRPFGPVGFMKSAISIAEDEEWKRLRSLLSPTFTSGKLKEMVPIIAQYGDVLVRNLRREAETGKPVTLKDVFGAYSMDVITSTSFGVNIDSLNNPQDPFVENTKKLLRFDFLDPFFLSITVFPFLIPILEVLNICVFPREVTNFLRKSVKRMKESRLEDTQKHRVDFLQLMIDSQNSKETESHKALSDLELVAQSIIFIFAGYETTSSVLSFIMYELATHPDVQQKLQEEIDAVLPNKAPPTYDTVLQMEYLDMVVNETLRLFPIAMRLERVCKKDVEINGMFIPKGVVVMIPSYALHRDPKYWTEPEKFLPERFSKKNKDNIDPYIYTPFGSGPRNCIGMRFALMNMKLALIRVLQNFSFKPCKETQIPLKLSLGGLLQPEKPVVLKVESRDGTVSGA
How it was run: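 20 nM human CYP3A4 with 25 uM Luciferin-PPXE (at KM) in 200 mM KPO4, preincubated 10 min with compound; NADPH regeneration started a 60 min RT reaction. Luciferin detected by luminescence, normalized to 57 uM ketoconazole as full inhibition.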

[3] = biological target: Cytochrome P450 2C19 (Homo sapiens) (UniProt P33261); assay: qHTS Assay for Inhibitors and Substrates of Cytochrome P450 2C19 (AID 899); further: on the % scale 0 is the no-effect control and ±100 the full control effect; nearly all actives have a fitted effect of over 60% in size
Cytochrome P450 2C19 (Homo sapiens), sequence (P33261 whole entry, looked up): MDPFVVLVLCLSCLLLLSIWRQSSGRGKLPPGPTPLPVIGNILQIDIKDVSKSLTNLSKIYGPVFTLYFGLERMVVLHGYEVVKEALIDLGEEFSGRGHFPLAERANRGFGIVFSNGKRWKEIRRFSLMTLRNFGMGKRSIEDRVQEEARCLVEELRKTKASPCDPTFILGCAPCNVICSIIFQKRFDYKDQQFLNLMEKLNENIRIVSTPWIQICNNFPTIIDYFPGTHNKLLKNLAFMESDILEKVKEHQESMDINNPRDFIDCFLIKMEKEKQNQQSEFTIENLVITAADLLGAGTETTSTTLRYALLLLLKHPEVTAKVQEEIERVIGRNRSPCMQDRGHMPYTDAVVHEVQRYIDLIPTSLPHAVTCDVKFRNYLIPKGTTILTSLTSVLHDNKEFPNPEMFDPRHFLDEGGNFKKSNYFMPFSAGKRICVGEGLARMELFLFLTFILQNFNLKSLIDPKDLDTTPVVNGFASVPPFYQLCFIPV
How it was run: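 Luminescent read-out of luciferin formed from Luciferin-H EGE (10uM, equal to KM). Enzyme 5nM in 50mM KPO4; compound added, 10 min at 37C, then NADPH regenerating system for 60 min at 37C. Full inhibition defined by 57uM ketoconazole.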

[4] = qHTS for Inhibitors of Plasmodium falciparum (GB4) proliferation (AID 504315); further: nearly all actives have a fitted effect of over 50% in size; further: potency means the concentration at half of the fitted maximal effect;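 on activity change, negative = inhibition: 0% = DMSO vehicle and -100% = 0.29 µM artemisinin control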
How it was run: (§1)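 Erythrocytes infected with P. falciparum line (0.3% parasitemia, 2.5% hematocrit final) incubated with compounds 72 h at 37 °C, 5% CO2; SYBR Green lysis buffer added, fluorescence read next day. Normalized to 0.29 uM artemisinin and DMSO.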

[5] = qHTS for Inhibitors of Plasmodium falciparum (7G8) proliferation (AID 504316);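 further: series mostly up to about 6.7 µM; 0% = DMSO vehicle and -100% = 0.29 µM artemisinin full kill; nearly all actives have a fitted effect of over 65% in size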
How it was run: as §1

[6] = qHTS for Inhibitors of Plasmodium falciparum (HB3) proliferation (AID 504318); further: nearly all actives have a fitted effect of over 60% in size; further: potency means the concentration at half of the fitted maximal effect;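 on activity change, negative = inhibition: 0% = DMSO vehicle and -100% = artemisinin control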
How it was run: as §1

[7] = qHTS for Inhibitors of Plasmodium falciparum (CP250) proliferation (AID 504320);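 further: plate controls were DMSO vehicle for no effect and 0.29 µM artemisinin control for full effect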
How it was run: as §1

[8] = biological target: Atrial natriuretic peptide receptor 1 (Homo sapiens) (UniProt P16066); assay: Natriuretic polypeptide receptor (hNpr1) antagonism - Pilot CMLD screen (AID 1347052; calls by dose curve;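 further: HEK293 cells with hNpr1 stimulated by hNppA peptide at 0.1 nM; cGMP level read as GloSensor luciferase luminescence after agonist stimulation; series mostly up to about 9.2 µM; on the % scale 0 is the no-effect control and ±100 the full control effect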)
Atrial natriuretic peptide receptor 1 (Homo sapiens), sequence (P16066 whole entry, looked up): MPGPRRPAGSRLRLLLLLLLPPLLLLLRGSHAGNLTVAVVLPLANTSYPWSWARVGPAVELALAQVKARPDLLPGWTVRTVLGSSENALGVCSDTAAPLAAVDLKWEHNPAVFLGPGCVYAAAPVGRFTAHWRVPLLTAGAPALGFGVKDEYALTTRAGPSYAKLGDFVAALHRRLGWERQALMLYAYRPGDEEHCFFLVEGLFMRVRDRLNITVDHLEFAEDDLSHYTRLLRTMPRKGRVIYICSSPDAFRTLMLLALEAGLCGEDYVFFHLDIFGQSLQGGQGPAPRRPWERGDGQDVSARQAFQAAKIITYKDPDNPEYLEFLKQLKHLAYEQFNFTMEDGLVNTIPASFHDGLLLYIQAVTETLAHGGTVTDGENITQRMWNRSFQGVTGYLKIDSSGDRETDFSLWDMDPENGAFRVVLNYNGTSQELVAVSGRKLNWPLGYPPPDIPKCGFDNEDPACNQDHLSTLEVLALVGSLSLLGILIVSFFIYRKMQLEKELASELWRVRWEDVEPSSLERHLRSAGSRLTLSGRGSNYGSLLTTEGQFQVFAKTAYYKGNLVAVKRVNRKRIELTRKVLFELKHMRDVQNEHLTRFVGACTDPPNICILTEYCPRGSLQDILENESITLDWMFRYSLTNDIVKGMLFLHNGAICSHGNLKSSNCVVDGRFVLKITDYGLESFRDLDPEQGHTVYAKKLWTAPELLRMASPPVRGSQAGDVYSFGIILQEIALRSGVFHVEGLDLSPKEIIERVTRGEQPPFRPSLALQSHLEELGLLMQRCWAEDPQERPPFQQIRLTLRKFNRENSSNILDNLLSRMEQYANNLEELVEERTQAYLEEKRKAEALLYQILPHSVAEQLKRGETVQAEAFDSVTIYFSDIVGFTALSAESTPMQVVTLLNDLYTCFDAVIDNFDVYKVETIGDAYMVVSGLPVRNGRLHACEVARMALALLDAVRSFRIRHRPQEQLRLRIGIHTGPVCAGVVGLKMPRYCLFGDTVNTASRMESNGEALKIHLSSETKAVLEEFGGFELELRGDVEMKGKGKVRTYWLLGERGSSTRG

C=CCC1(O)C=CCC2C3C4C(OC(C)(C)C)C2C1C34 (stereo unspecified)
inactive: activity change, negative = inhibition [1] -12.7% [at 11.4 µM] | activity change, negative = inhibition [2] -11.8% [at 11.4 µM] | activity, negative = inhibition [3] -32.4% [at 11.4 µM] | Potency [4] | Potency [5] | Potency [6] | Potency [7] | Potency [8]

CC(=O)OC[C@H]1O[C@H](C#Cc2ccccc2)C=C[C@@H]1OC(C)=O
inactive: Potency [4] | Potency [5] | Potency [6] | Potency [7] | Potency [8]

COc1ccc2c(c1)CO[C@H]([C@H](O)CO)[C@H]2C=CC#Cc1ccc(C(C)(C)C)cc1
inactive: Potency [4] | Potency [6] | Potency [7] | Potency [8]

COc1cc2c(c(OC)c1OC)CC(C)=C(C)CC2NC(=O)C(F)(F)F (stereo unspecified)
inactive: Potency [4] | Potency [5] | Potency [7] | Potency [8]

CC1=C2[C@H](O)[C@H]([C@@H](C)C(=O)NCCC(C)C)CC[C@@]2(C)C=CC1=O
inactive: Potency [4] | Potency [5] | Potency [7] | Potency [8]

COC(=O)C1=C(C(=O)OC)[C@@H]2N(C)c3ccc(OC)cc3[C@@]23C[C@@H](C(=O)OC)N(C(=O)NCCBr)C3=N1
active: Potency [4] 2130 nM | Potency [6] 2130 nM
inactive: Potency [8]

COc1ccc(N2C(=O)N3[C@H](c4ccccc4)[C@@H](C)C[C@H]4c5ccccc5C[C@]43C2=O)cc1
inactive: Potency [4] | Potency [6] | Potency [7] | Potency [8]

COc1cc2c(cc1OC)[C@@H]1O[C@](CCCCN3C(=O)c4ccccc4C3=O)(C2)Oc2c1c(=O)oc1ccccc21
active: Potency [4] 1690 nM | Potency [6] 2390 nM
inactive: Potency [8]

C[C@@H]1C=CCCO[C@]12C(=O)N(CC1CC1)c1cccc(Br)c12
inactive: Potency [4] | Potency [5] | Potency [7] | Potency [8]

C=CCN1c2ccccc2[C@]23CCC(=O)N(CC(=O)OC)C2=NC(C(=O)OC)=C(C(=O)OC)[C@H]13
inactive: Potency [4] | Potency [5] | Potency [7] | Potency [8]

Cc1c(O)c(=O)ccn1Cc1ccccc1
inactive: activity change, negative = inhibition [1] -0.343% [at 11.4 µM] | activity change, negative = inhibition [2] -6.33% [at 11.4 µM] | activity, negative = inhibition [3] 38.4% [at 11.4 µM] | Potency [4] | Potency [5] | Potency [8]

COC(=O)C1=C(C(=O)OC)[C@@H]2N(CC=C(C)C)c3ccccc3[C@@]23CCC(=O)N(Cc2cccc(C(F)(F)F)c2)C3=N1
inactive: Potency [8]
active: Potency [4] 849 nM | Potency [6] 2940 nM

COC(=O)N[C@H](C(C(=O)OC)=C(C)NCc1ccccc1)c1cccc(C)c1
inactive: Potency [4] | Potency [5] | Potency [7] | Potency [8]
